Rows were chosen to be rich in hits. Some 1.4% of all compounds tested hit in one or more screens of this group.
BCLXL inh: inhibitors of human Bcl-xL; AID 2129; actives 0.7% (n = 320,000); inhibition, % at 10.9 µM; GST-Bcl-xL / FITC-Bim BH3 peptide fluorescence polarization;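 active = inhibition above the mean of all tested compounds plus 3 SD, cutoff set per campaign, cut at about 30% in these data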;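 also: inhibitors lower millipolarization by displacing the labeled peptide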
GLD-1 RNA inh: GLD-1-TGE RNA interaction inhibition (C. elegans). Q17339. purified GLD-1 + fluorescein TGE RNA, fluorescence polarization. inhibition, % at 5.96 µM. actives 0.44% (n = 320,000). AID 2280;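 active = percent inhibition above a per-plate cutoff, the plate mean of test compounds plus 3 SD, cut at about 30% in these data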
MEX-5 binding: C. elegans MEX-5 TCR-2 RNA binding activity; Q9XUB2; MEX-5/FITC-TCR2 RNA binding, fluorescence polarization; stronger effect = lower value; activity score (negative = inhibition of binding), % at 10 µM; actives 0.38% (n = 300,000); AID 1832;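 active = inhibition past about -25% in most replicates, and total fluorescence under double the plate's negative control median, limit read from the data; inconclusive = replicates evenly split on the limit, or fluorescence at least double controls; inactive = too little inhibition in most replicates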
eLon inh: E. coli protease La inhibition; AID 602123; actives 0.42% (n = 360,000); inhibition, % at 7.94 µM; P0A9M0; purified E. coli Lon protease, fluorescence polarization; in the data active = inhibition above about 13%, passing the limit was not always enough
MCL1 BIM primary: MCL1-BIM-BH3 interaction inhibition (human) | inhibition, % at 10.9 µM | GST-MCL1 / FITC-Bim-BH3 fluorescence polarization | Q07820 | AID 2057 | actives 0.68% (n = 320,000);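 active = inhibition above the mean inhibition of all tested compounds plus 3 SD, set per campaign, cut at about 40% in these data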;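 also: higher means more loss of mP so more displacement of Bim peptide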
Target sequence (Q07820 whole entry, looked up): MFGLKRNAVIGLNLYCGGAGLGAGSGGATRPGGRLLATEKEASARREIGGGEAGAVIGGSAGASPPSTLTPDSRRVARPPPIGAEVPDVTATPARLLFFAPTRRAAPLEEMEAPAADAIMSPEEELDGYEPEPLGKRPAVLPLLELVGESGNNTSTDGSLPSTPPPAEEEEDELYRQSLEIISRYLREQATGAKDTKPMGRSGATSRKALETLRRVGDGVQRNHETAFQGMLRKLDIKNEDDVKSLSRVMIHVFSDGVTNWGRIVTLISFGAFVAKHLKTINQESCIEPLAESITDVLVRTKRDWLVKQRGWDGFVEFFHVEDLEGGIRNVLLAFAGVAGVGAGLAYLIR
EBV gp42 inh: blocks Epstein-Barr virus glycoprotein 42 binding; Q1HVG2; Fluorescence polarization binding assay, mP read-out; inhibition, % (tested at 21.74 µM); actives 0.42% (n = 220,000); AID 1085; in the data active = inhibition above about 50%
Target sequence (Q1HVG2 whole entry, looked up): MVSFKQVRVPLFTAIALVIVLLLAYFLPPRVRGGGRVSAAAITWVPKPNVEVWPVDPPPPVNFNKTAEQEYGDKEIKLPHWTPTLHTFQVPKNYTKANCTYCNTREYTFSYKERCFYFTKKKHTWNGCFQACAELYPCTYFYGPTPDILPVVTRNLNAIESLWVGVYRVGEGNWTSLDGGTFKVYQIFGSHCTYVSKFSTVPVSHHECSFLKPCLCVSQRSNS
eLon confirm: confirmation of E. coli Lon protease inhibitors | shares compounds with eLon inh | AID 602230 | purified E. coli Lon, fluorescence polarization | inhibition, % at 7.94 µM | actives 31% (n = 1,400); in the data active = inhibition above about 16%
Of the large screens only hits and unclear results are named; the others gave an inactive call (follow-up assays come after a bar, where shown).

CCC1(c2ccccc2)NC(=O)N(CC(=O)Nc2cc(Cl)ccc2N2CCOCC2)C1=O (centres undefined)	eLon inh 17.2 (no result: EBV gp42 inh) | eLon confirm inactive
CC(C)C[C@@H](CN1CCC[C@H]1CN1C(=O)C(=O)NC[C@@H]1Cc1ccc(O)cc1)N1C[C@H](Cc2ccccc2)N(CCc2ccccc2)C(=O)C1=O	eLon inh 11 (no result: BCLXL inh, GLD-1 RNA inh, MEX-5 binding, MCL1 BIM primary, EBV gp42 inh) | eLon confirm inactive
Cc1oc2ccc(Br)cc2c(=O)c1-c1nn[nH]n1	eLon inh 20.7 | eLon confirm inactive
Cc1c(C(=O)OCC(=O)Nc2ccc(C(N)=O)cc2)cccc1[N+](=O)[O-]	none
COc1cc(/C=C(\C#N)c2nc(-c3cc4ccccc4oc3=O)cs2)ccc1O	none
O=C1NC2c3c(I)sc(I)c3C(=O)C2O1 (centres undefined)	eLon inh 105.2 (no result: BCLXL inh, GLD-1 RNA inh, MEX-5 binding, MCL1 BIM primary, EBV gp42 inh) | eLon confirm 16.6
COc1ccc(C2=NN(CCC(=O)NC3CCCCC3C)C(=O)CC2)cc1 (centres undefined)	none (no result: BCLXL inh, GLD-1 RNA inh, MEX-5 binding, MCL1 BIM primary, EBV gp42 inh)
CCOC(=O)c1c(C(C)(C)C)oc2ccc(O)cc12	eLon inh 19.7 (no result: MEX-5 binding) | eLon confirm inactive
CCc1c(C(C)S(=O)(=O)c2ccc(C)cc2)[nH]c(=O)n1-c1ccc(C)cc1 (centres undefined)	eLon inh 63 | eLon confirm inactive
Cc1ccc([N+](=O)[O-])cc1N=Nc1c(C)[nH]n(C(N)=S)c1=O	none (no result: EBV gp42 inh)
Oc1c(CN2CCCC(C(F)(F)F)C2)cc(Cl)c2ccccc12 (centres undefined)	none (no result: EBV gp42 inh)
Cc1ccc(C(=O)OC(C)C(=O)Nc2ccc(Cl)cn2)s1 (centres undefined)	none (no result: MEX-5 binding, EBV gp42 inh)
O=C(Nc1ccc2nc3ccccc3nc2c1)c1ccc(Br)cc1	none
CCOC(=O)C1=C(C)NC(=S)N(C(C)=O)C1c1ccccc1 (centres undefined)	eLon inh 17.2 | eLon confirm inactive
COc1ccc2c(c1O)Cc1ccccc1C2=O	eLon inh 34.0 | eLon confirm 22.3
Oc1ccc(/C=N/NC(=S)Nc2cccnc2)c(O)c1O	MEX-5 binding -42.9, eLon inh 24.0 (no result: BCLXL inh, GLD-1 RNA inh, MCL1 BIM primary) | eLon confirm 26.9
CCOCCC(=O)Nc1ccc2c(c1)c(=O)n(C)n2CC=C(C)C	none (no result: BCLXL inh, GLD-1 RNA inh, MEX-5 binding, MCL1 BIM primary, EBV gp42 inh)
CCOC(=O)c1cc(C)nnc1C(=O)OCC	none (no result: BCLXL inh, GLD-1 RNA inh, MEX-5 binding, MCL1 BIM primary, EBV gp42 inh)
COc1ccc2c3c(cccc13)N(C)N=C2C	BCLXL inh 97.3, GLD-1 RNA inh 42.1, eLon inh 36.7, MCL1 BIM primary 87.1 | eLon confirm 21.0
C=CCN(CC=C)c1nc2ccccc2nc1C(C#N)C(=O)OC(C)C (centres undefined)	eLon inh 16 | eLon confirm inactive
CN(C)CCNc1oc(COc2cccc(Cl)c2)nc1C#N	eLon inh 20.1 | eLon confirm inactive
O=C1NC2=C(C(=O)CCC2)C(c2ccccc2[N+](=O)[O-])N1 (centres undefined)	BCLXL inh 50.9, eLon inh 24.5, MCL1 BIM primary 51.3 (no result: EBV gp42 inh) | eLon confirm inactive
CCC(CO)Oc1cc(NC(=O)c2ccccc2Cl)c2ncn(C(C)C)c2c1 (centres undefined)	none (no result: BCLXL inh, MEX-5 binding, MCL1 BIM primary, EBV gp42 inh)
O=C1c2ccccc2C(=O)N1SC1CCCCC1	eLon inh 18.6 | eLon confirm inactive
COc1ccc(/C=N/N2C(=O)C3C4C=CC(CC4)C3C2=O)c(OC)c1 (centres undefined)	none
Cc1cc(Cn2nc(-c3ccccc3)cc2C(=O)NCC2CC2)on1	none (no result: EBV gp42 inh)
Cc1ccccc1Nc1nc(N)[nH]c(=O)c1N=O	eLon inh 26 (no result: BCLXL inh, GLD-1 RNA inh, MEX-5 binding, MCL1 BIM primary, EBV gp42 inh) | eLon confirm inactive
COc1ccc(OC)c(C(=O)COC(=O)c2cc(C)oc2C)c1	eLon inh 27 | eLon confirm inactive
O=C(CSc1nnc2ccccn12)Nc1ccccc1C(=O)O	none
O=[N+]([O-])c1cnc(N2CCCCC2)c([N+](=O)[O-])c1	eLon inh 55 | eLon confirm inactive
COc1ccc(C(=O)Nc2sc(C)c(C)c2CN2CC(C)OC(C)C2)cc1 (centres undefined)	none
CC(=O)Nc1cccc(-c2ccnc3c2CC(C)(C(=O)NCC2CC2)O3)c1 (centres undefined)	eLon inh 47.4 (no result: BCLXL inh, GLD-1 RNA inh, MEX-5 binding, MCL1 BIM primary, EBV gp42 inh) | eLon confirm inactive
CC(=O)OCCn1c2nc(=O)[nH]c(=O)c-2nc2cc(C)c(C)cc21	MEX-5 binding inconclusive, eLon inh active (no result: BCLXL inh, GLD-1 RNA inh, MCL1 BIM primary) | eLon confirm active
CCCn1c(NC(=O)CSCC(=O)Nc2cc(C)on2)nc2ccccc21	eLon inh 22 (no result: EBV gp42 inh) | eLon confirm inactive
COc1cc2oc(=O)cc(CN3CCN(C(C)=O)CC3)c2cc1Cl	eLon inh 31.4 (no result: BCLXL inh, GLD-1 RNA inh, MEX-5 binding, MCL1 BIM primary, EBV gp42 inh) | eLon confirm 24.4
COc1ccc2c(Cl)cc(NC(=O)Nc3c(C)cccc3C)nc2c1	none (no result: BCLXL inh, GLD-1 RNA inh, MEX-5 binding, MCL1 BIM primary, EBV gp42 inh)
CCC1(c2ccccc2)NC(=O)N(CC(=O)Nc2ccccc2N2CCCC2)C1=O (centres undefined)	none (no result: EBV gp42 inh)
CNC(=O)CN(c1ccc(F)cc1)S(=O)(=O)c1cc(C)ccc1OC	none
N#Cc1c(NCc2ccccc2)ccnc1NCc1cccnc1	eLon inh 17.4 | eLon confirm inactive
CN1Cc2c(N3CCOCC3)nc(SCc3ccccc3)c(C#N)c2CC1(C)C	eLon inh 45 | eLon confirm inactive
COc1cc(C(=O)N/N=C/c2sc(N3CCOCC3)nc2-c2ccccc2)cc(OC)c1OC	eLon inh 17.0 | eLon confirm inactive
Cc1ccc2c(c1)c1c(n2CC(O)CNC2CCCCC2)CCCC1 (centres undefined)	eLon inh 28 | eLon confirm inactive
COc1ccccc1N(CC(=O)NCc1ccccn1)S(C)(=O)=O	none
C=CCN1C(=O)[C@]2(c3ccccc31)C1CCCC=C1C(C#N)=C(N)C2(C#N)C#N (some centres undefined)	none
COC(=O)C1=C(C)NC(=O)/C1=C\c1cccs1	none
CN(C)c1ccc2nc3ccc(=O)cc-3sc2c1	eLon inh 40.2 (no result: BCLXL inh, GLD-1 RNA inh, MEX-5 binding, MCL1 BIM primary, EBV gp42 inh) | eLon confirm 43.6
O=c1[nH]c(=S)[nH]c2c1C(c1ccc(Br)cc1)c1c([nH]c(=S)[nH]c1=O)O2	BCLXL inh 38.7, MEX-5 binding -70.9, eLon inh 32.3, MCL1 BIM primary 72.1 (no result: EBV gp42 inh) | eLon confirm inactive
O=C1CCCC/C1=C\Nc1ccc(C(=O)O)c(O)c1	eLon inh 44 | eLon confirm inactive
CC(C)[C@H](NC(=O)OC(C)(C)C)C(=O)N1CCC(C(=O)N[C@@H](C)C(=O)Nc2ccc(F)cc2)CC1	eLon inh 19 (no result: EBV gp42 inh) | eLon confirm inactive
CN(N=Nc1nc[nH]c1C(=O)NN)C1CCCCC1	none (no result: BCLXL inh, GLD-1 RNA inh, MEX-5 binding, MCL1 BIM primary, EBV gp42 inh)
N#CCCN(Cc1cccnc1)C(=S)NC(=O)C1CC1	none (no result: eLon inh)

From PubChem BioAssay
